Data from the supplement of paper PMC6089552.
In all, about 3,200 compounds went through this assay and about 300 (9.4%) showed activity. The full list was thinned out, with actives kept by preference.

Tested on: A673/TR/shEF
Assay: cell viability (LOESS-normalised, relative to median of negative controls) (log2 ratio); higher = more viable cells (less compound effect), active = hit call of the paper (over 3 MAD below the median)
Details: treatment time: 72 h
Method in brief: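 A673/TR/shEF Ewing sarcoma cells were plated at 1,500 per well in 384-well plates and cultured with or without doxycycline, added 24 h before compounds, to induce EWS-FLI1 shRNA knockdown. Library compounds at two or more concentrations, alongside DMSO controls, were applied for three days. Cell viability was measured by CellTiter-Glo luminescence on an Envision reader. Readings were LOESS-corrected per plate, divided by the median of negative controls and log2-transformed, and hits were wells lying at least three median absolute deviations from the median of all screened wells.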

[1] = 0.25 µM, library screen: screen2, EWS-FLI1 expression: high (no doxycycline)
[2] = 0.25 µM, library screen: screen2, EWS-FLI1 expression: low (doxycycline-induced shRNA knockdown)
[3] = 2.5 µM, library screen: screen2, EWS-FLI1 expression: high (no doxycycline)
[4] = 2.5 µM, library screen: screen2, EWS-FLI1 expression: low (doxycycline-induced shRNA knockdown)
[5] = 0.25 µM, library screen: screen1, EWS-FLI1 expression: high (no doxycycline)
[6] = 0.25 µM, library screen: screen1, EWS-FLI1 expression: low (doxycycline-induced shRNA knockdown)
[7] = 2.5 µM, library screen: screen1, EWS-FLI1 expression: high (no doxycycline)
[8] = 2.5 µM, library screen: screen1, EWS-FLI1 expression: low (doxycycline-induced shRNA knockdown)
[9] = 0.103 µM, library screen: screen3, EWS-FLI1 expression: high (no doxycycline)
[10] = 0.103 µM, library screen: screen3, EWS-FLI1 expression: low (doxycycline-induced shRNA knockdown)
[11] = 0.308 µM, library screen: screen3, EWS-FLI1 expression: high (no doxycycline)
[12] = 0.308 µM, library screen: screen3, EWS-FLI1 expression: low (doxycycline-induced shRNA knockdown)
[13] = 0.926 µM, library screen: screen3, EWS-FLI1 expression: high (no doxycycline)
[14] = 0.926 µM, library screen: screen3, EWS-FLI1 expression: low (doxycycline-induced shRNA knockdown)
[15] = 2.8 µM, library screen: screen3, EWS-FLI1 expression: high (no doxycycline)
[16] = 2.8 µM, library screen: screen3, EWS-FLI1 expression: low (doxycycline-induced shRNA knockdown)
[17] = 8.3 µM, library screen: screen3, EWS-FLI1 expression: high (no doxycycline)
[18] = 8.3 µM, library screen: screen3, EWS-FLI1 expression: low (doxycycline-induced shRNA knockdown)
[19] = 25 µM, library screen: screen3, EWS-FLI1 expression: high (no doxycycline)
[20] = 25 µM, library screen: screen3, EWS-FLI1 expression: low (doxycycline-induced shRNA knockdown)
[21] = 0.025 µM, library screen: screen1, EWS-FLI1 expression: high (no doxycycline)
[22] = 0.025 µM, library screen: screen1, EWS-FLI1 expression: low (doxycycline-induced shRNA knockdown)
[23] = 25 µM, library screen: screen1, EWS-FLI1 expression: high (no doxycycline)
[24] = 25 µM, library screen: screen1, EWS-FLI1 expression: low (doxycycline-induced shRNA knockdown)

Measured: cell viability (log2)

CC(=O)O[C@H]1CC2(C)[C@@H](C[C@@H](O)[C@H]3[C@@]4(C)CC[C@@H](O)[C@@H](C)[C@@H]4CC[C@@]32C)/C1=C(/CCC=C(C)C)C(=O)O (some centres undefined)
inactive: [1] 0.0714 | [2] 0.0604 | [3] 0.159 | [4] 0.0152

CC1CCC2(CO)CCC3(C)C(=CCC4C5(C)CCC(O)C(C)(C)C5CCC43C)C2C1C (centres undefined)
inactive: [5] 0.00774 | [6] -0.0265 | [7] 0.0749 | [8] 0.092

Cn1cnc2c(F)c(Nc3ccc(Br)cc3Cl)c(C(=O)NOCCO)cc21
inactive: [9] -0.0515 | [10] 0.111 | [11] -0.109 | [12] 0.0965 | [14] 0.113 | [16] 0.014 | [18] 0.0549 | [20] -0.089
active: [13] -0.189 | [15] -0.222 | [17] -0.293 | [19] -0.303

Cc1ccccc1CN1CCN(Cc2ccco2)CC1
inactive: [5] 0.12 | [6] 0.0129 | [7] 0.0799 | [8] -0.0931

Cc1ccc(CN2CCN(Cc3c[nH]c4ccccc34)CC2)cc1
inactive: [5] 0.0521 | [6] 0.0225 | [7] 0.104 | [8] 0.0231

CC(=O)c1cc2c(cc1O)OC(C)(C)C=C2
inactive: [5] 0.16 | [6] -0.0151 | [7] 0.126 | [8] 0.0912

CC(C)N1C(=O)C(=Cc2ccccc2F)SC1=S
inactive: [5] 0.0965 | [6] 0.0324 | [7] 0.0812 | [8] -0.039

CC(C(=O)O)N1C(=O)C(=Cc2cccnc2)SC1=S (centres undefined)
inactive: [5] -0.0281 | [6] 0.0107 | [7] 0.0923 | [8] -0.0695

CC(C(=O)O)N1C(=O)C(=Cc2ccccn2)SC1=S (centres undefined)
active: [5] -2.05 | [6] -1.9
inactive: [7] 0.144 | [8] 0.106

C=CC1=C(C)/C(=C/c2[nH]c(Cc3[nH]c(/C=C4\NC(=O)C(C)=C4C=C)c(C)c3CCC(=O)O)c(CCC(=O)O)c2C)NC1=O
inactive: [5] 0.0132 | [6] 0.0277 | [7] 0.0983 | [8] 0.128

S=c1[nH]nc(COc2ccc(Cl)cc2Cl)n1-c1ccccc1
inactive: [5] 0.00963 | [6] 0.148 | [7] 0.0937 | [8] 0.0872

C[C@@H]1CC[C@@]2(OC1)O[C@H]1C[C@H]3[C@@H]4CC[C@H]5C[C@@H](O)CC[C@]5(C)[C@H]4CC(=O)[C@]3(C)[C@H]1[C@@H]2C
inactive: [5] 0.102 | [6] -0.00894 | [7] 0.127 | [8] 0.0766

Nc1ncc2[nH]cnc2n1
inactive: [21] 0.156 | [22] 0.0178 | [5] 0.22 | [6] 0.0137 | [8] 0.025 | [23] -0.0198 | [24] 0.0477
active: [7] -0.0954

Nc1nc(OCc2ccccc2)c2[nH]cnc2n1
inactive: [1] 0.21 | [2] 0.111 | [3] 0.106 | [4] 0.0266

Nc1ncnc2nc[nH]c12
inactive: [9] -0.0276 | [10] 0.0358 | [5] -0.00904 | [6] 0.112 | [11] 0.0266 | [12] 0.0376 | [13] 0.0356 | [14] 0.0359 | [7] 0.0839 | [8] 0.087 | [15] -0.0229 | [16] 0.045 | [17] -0.016 | [18] 0.0209 | [19] 0.0262 | [20] 0.0745

CN1CCC[C@@H]1c1cccnc1
inactive: [1] 0.0881 | [2] 0.0848 | [3] 0.112 | [4] 0.123

C[C@H](C[C@@H](O)[C@@H]1OC1(C)C)[C@@H]1CC[C@]2(C)C3=CC[C@H]4C(C)(C)C(=O)CC[C@]4(C)[C@H]3CC[C@@]12C
inactive: [5] 0.0762 | [6] 0.064 | [7] 0.0491 | [8] 0.136

Nc1nccc2c1ncn2[C@@H]1O[C@H](CO)[C@@H](O)[C@H]1O
inactive: [1] 0.199 | [2] 0.0735 | [3] 0.0748 | [4] 0.125

Nc1ncnc2c1ncn2C1CCCC1
inactive: [1] 0.222 | [2] 0.00723 | [3] 0.162 | [4] 0.101

Nc1ncnc2c1ncn2C1CCCO1 (centres undefined)
active: [1] -0.183 | [2] -0.136 | [3] -0.771 | [4] -0.568

Nc1ncnc2c1ncn2[C@@H]1O[C@H](CO)[C@@H](O)[C@@H]1O
inactive: 0.025 µM, library screen: screen2, EWS-FLI1 expression: high (no doxycycline) 0.125 | 0.025 µM, library screen: screen2, EWS-FLI1 expression: low (doxycycline-induced shRNA knockdown) 0.0247 | [9] 0.0965 | [10] 0.0781 | [1] 0.146 | [2] 0.0437 | [11] 0.134 | [12] 0.0881 | [13] 0.113 | [14] 0.0711 | [3] 0.229 | [4] 0.0883 | [15] 0.122 | [16] 0.114 | [17] 0.0774 | [18] 0.127 | 25 µM, library screen: screen2, EWS-FLI1 expression: high (no doxycycline) 0.0602 | 25 µM, library screen: screen2, EWS-FLI1 expression: low (doxycycline-induced shRNA knockdown) 0.0701 | [19] 0.0148 | [20] 0.128

Nc1ncnc2c1c(I)cn2[C@@H]1O[C@H](CO)[C@@H](O)[C@H]1O
inactive: [21] 0.145 | [22] -0.151 | [5] -0.0341 | [6] -0.172
active: [7] -1.08 | [8] -0.349 | [23] -2.42 | [24] -2.11

Nc1ncnc2c1ncn2C1OC(C(=O)NC2CC2)C(O)C1O (centres undefined)
inactive: [1] 0.208 | [2] 0.0695 | [3] 0.136 | [4] 0.0888

CNc1ncnc2c1ncn2[C@@H]1O[C@H](CO)[C@@H](O)[C@H]1O
inactive: [1] 0.104 | [2] 0.0674 | [3] 0.0505 | [4] 0.098

Nc1nc(F)nc2c1ncn2[C@@H]1O[C@H](CO)[C@@H](O)[C@@H]1O
inactive: [9] -0.0149 | [10] 0.0418 | [11] 0.0122 | [12] 0.0299 | [13] -0.0547 | [14] 0.0332 | [15] 0.0695 | [16] 0.0196 | [17] 0.023 | [18] 0.0649 | [19] 0.0762 | [20] 0.0699

Nc1ncnc2c1ncn2[C@@H]1O[C@H](CO)[C@@H](O)[C@H]1O
inactive: [9] 0.0648 | [10] 0.118 | [5] 0.105 | [6] 0.0646 | [2] 0.0787 | [11] 0.108 | [12] 0.149 | [13] 0.0961 | [14] 0.106 | [7] 0.129 | [8] 0.198 | [3] 0.141 | [4] 0.177 | [15] 0.133 | [16] 0.0552 | [17] 0.0565 | [18] 0.0635 | [19] 0.137 | [20] 0.158
active: [1] -0.195

COc1ccc(C(C)C(=O)c2ccc(O)cc2O)cc1 (centres undefined)
inactive: [5] 0.0783 | [6] 0.0339 | [7] 0.16 | [8] 0.123

CCOc1ccc(C(=O)c2cc(O)c(OC)c(OC)c2O)cc1
inactive: [5] 0.0714 | [6] 0.0518 | [7] 0.162 | [8] 0.129

CC(=O)OC1CCC2(C)C3=C(CC[C@H]2C1(C)C)[C@@]1(C)CC[C@@H]([C@@H](C)CCC=C(C)C)[C@]1(C)CC3 (some centres undefined)
inactive: [5] 0.058 | [6] -0.000522 | [7] 0.0338 | [8] -0.0772

CCN1C(=O)/C(=C\c2cn(CCC#N)nc2-c2ccc(F)cc2)SC1=S
inactive: [5] 0.0868 | [6] 0.118 | [7] 0.107 | [8] -0.0141

O=C(NCc1ccco1)/C(=C\c1ccco1)NC(=O)c1cccs1
inactive: [5] 0.0268 | [6] 0.0429 | [7] 0.0986 | [8] 0.0245

O[C@@H](c1cc(C(F)(F)F)nc2c(C(F)(F)F)cccc12)[C@H]1CCCCN1
inactive: [5] 0.149 | [6] 0.0284 | [7] 0.156 | [8] 0.0765

OCC1OC(O)C(O)C(O)C1O (centres undefined)
inactive: [9] 0.00138 | [10] 0.0347 | [11] 0.0849 | [12] 0.0509 | [13] 0.0635 | [14] 0.0529 | [15] 0.0615 | [16] 0.0566 | [17] 0.0472 | [18] -0.0279 | [19] 0.168 | [20] 0.04

C=C1c2cccc(O)c2C(O)=C2C(=O)[C@]3(O)C(O)=C(C(N)=O)C(=O)[C@@H](N(C)C)[C@@H]3[C@@H](O)[C@H]12
inactive: [9] -0.0411 | [10] 0.0402 | [6] 0.0695 | [11] -0.0282 | [12] 0.0462 | [13] -0.105 | [14] 0.0725 | [8] 0.152 | [15] -0.0751 | [16] 0.0891 | [17] -0.0644 | [18] 0.0589 | [19] -0.0984 | [20] 0.0914
active: [5] -0.16 | [7] -0.0967

C=C1c2c(Cl)ccc(O)c2C(O)=C2C(=O)[C@]3(O)C(O)=C(C(N)=O)C(=O)[C@@H](N(C)C)[C@@H]3[C@@H](O)[C@H]12.O=C(O)c1cc(S(=O)(=O)O)ccc1O
active: [5] -0.128 | [7] -0.126
inactive: [6] 0.0882 | [8] 0.0927

C[C@H]1c2cccc(O)c2C(O)=C2C(=O)[C@]3(O)C(O)=C(C(N)=O)C(=O)[C@@H](N(C)C)[C@@H]3[C@@H](O)[C@@H]21
inactive: [5] 0.0339 | [6] 0.251 | [1] 0.0723 | [2] 0.0745 | [7] 0.0598 | [8] 0.256 | [3] -0.00226 | [4] 0.0538

CN(C)c1ccc(O)c2c1C[C@H]1C[C@H]3[C@H](N(C)C)C(=O)C(C(N)=O)=C(O)[C@@]3(O)C(=O)C1=C2O
inactive: [6] -0.0588 | [1] 0.0664 | [2] 0.133 | [8] 0.0344 | [3] 0.00725 | [4] 0.0554
active: [5] -0.177 | [7] -0.0936
